# Assay results taken from PubChem BioAssay (NCATS).
# Several values for one entry are separate records, joined by “and”; a condition that tells them apart may be missing. Equal entries are not always repeated. Inconclusive results are not listed. The source holds several records for some structures; these can differ, active in one and inactive in another. Values without a mark were called inactive. Activity calls are given as the source filed them. The call rests on the fitted dose curve; in most records, active means well fitted activation curve with a large enough effect in the signal ratio (not every such curve was filed as active); inconclusive means small, poorly fitted or top-dose-only effect, or a change in a side signal; inactive means flat fitted curve, though single readings scatter; the % refers to the signal ratio.
# Experiment: qHTS assay for small molecule activators of the p53 signaling pathway (AID 651743); on activation: series mostly up to about 92 µM; % of control where 0% means no effect
# Settings: HCT-116 p53RE-bla, beta-lactamase FRET ratio, 16 h; activation: stronger effect = higher value
# Text: National Center for Advancing Translational Sciences [NCATS] NIH Chemical Genomics Center [NCGC] U.S. Environmental Protection Agency [EPA] National Institutes of Environmental Health Sciences [NIEHS] National Toxicology Program [NTP] Assay Overview: p53, a tumor suppressor protein, is activated following cellular insult, including DNA damage and other cellular stresses. The activation of p53 regulates cell fate by inducing DNA repair, cell cycle arrest, apoptosis, or cellular senescence. The activation of p53, therefore, is a good indicator of DNA damage and other cellular stresses. The CellSensor p53RE-bla HCT-116 cell line (Invitrogen) contains a stably integrated beta-lactamase reporter gene under control of the p53 response elements. The activation of the report gene under culture conditions can be detected by fluorescence intensity. This cell line can be used to screen chemicals in a 1536-well plate format and to identify agonists that activate p53 signaling pathway.
# Assay Protocol Summary: The p53RE-bla cells were dispensed at 4,000 cells/5 ul/well in 1536-well black wall/clear bottom plates using a Multidrop dispenser. After the assay plates were incubated at a 37 C/5% CO2 incubator for 5 hours, 23 nL of compounds dissolved in DMSO, positive controls or DMSO only was transferred to the assay plate by a pin tool. The plates were incubated at 37 C for 16 hours. After 1 uL of LiveBLAzer B/G FRET substrate was added using a Flying Reagent Dispenser, the plates were incubated at room temperature for 2 hours, and fluorescence intensity was measured by an Envision plate reader.
# Potency means the concentration at half of the fitted maximal effect.
Structure (SMILES),activation,Potency
O=C1OC(=O)c2ccccc21,-3.66%,
Oc1ccc(O)c2c(O)cccc12,-2.36%,
Oc1ccc2c(c1)OCO2,4.65%,
Brc1cc(Oc2cc(Br)c(Br)c(Br)c2Br)c(Br)c(Br)c1Br,-8.15% and -4.88%,
C=CC(=O)OCCCCCCOC(=O)C=C,-3.66%,70.8 µM (active)
Brc1ccc(-c2ccccc2)cc1,-2.65%,
Cc1c2ccccc2c(C)c2c1ccc1ccccc12,,44.7 µM (active)
O=[N+]([O-])c1cc(N(CCO)CCO)ccc1NCCO,-5.39% and -4.71%,
Nc1cc(C(=O)O)c(O)c(S(=O)(=O)O)c1,-4.77%,
Cc1cc2nc(N)sc2cc1C,-2.08%,
C[Si](C)(C)Cl,-2.87%,
c1ccc2c(c1)ccc1ccccc12,-2.61% and 2.1%,
c1ccc(CSCc2ccccc2)cc1,-0.938%,
CCCCCCCCOc1ccc(C(=O)O)cc1,4.64%,
Cc1ccc(S(N)(=O)=O)cc1,-4.8% and 0.0231%,
C=C(C#N)C(=O)OCC,2.02%,
CCc1ccc(C(c2ccc(CC)cc2)C(Cl)Cl)cc1,-0.867%,
CCCCCCc1ccc(-c2ccc(C#N)cc2)cc1,1.83%,
c1c[nH]cn1,-1.43%,
C=CC(C)(O)CCCC(C)CCCC(C)CCCC(C)C (stereo not given),-2.56%,

Structure (SMILES),activation,Potency
O=C(O)c1ccc([N+](=O)[O-])cc1,-2.78% and 0.222%,
CC(=O)OC(C(=O)c1ccccc1)c1ccccc1 (stereo not given),-2.72%,
C=Cc1cccc(C)c1,-1.54%,
Nc1cc([N+](=O)[O-])ccc1O,-1.58% and -3.77%,
O=[N+]([O-])c1ccccc1Nc1ccccc1,-4.76%,
CN(C)c1ccc(Cc2ccc(N(C)C)cc2)cc1,6.8% and -1.08%,
Cc1ccc(O)c(N)c1,2.36%,
CCOC(=O)C1OC1c1ccccc1 (stereo not given),6.05%,
O=c1[nH]ncc2ccccc12,-2.08%,
NC(=O)Nc1nc2ccccc2[nH]1,-0.426%,
OC1CCCCC1,-2.93%,
CN(C)c1ccc(C(=N)c2ccc(N(C)C)cc2)cc1,11.1%,
CC(=O)Nc1cccc(C)c1,0.223%,
CCCCCCN,-1.84%,
C=CC(=O)CC,-1.3%,
O=[N+]([O-])c1cccc(I)c1,-3.48%,
N[C@@H](Cc1ccccc1)C(=O)O,-1.26%,
CC(C)S,-1.26%,
CC(CCC(=O)O)(c1ccc(O)cc1)c1ccc(O)cc1,-5.03% and -5.24%,
